Data: PubChem BioAssay (Tox21)
Where “and” joins values, the source holds several entries; their conditions need not be identical. Identical values can stand only once. Inconclusive results are not listed. Some compounds were tested as several samples or in several runs, with calls that do not always agree. Calls of active or inactive are those of the source. Unless noted, calls follow the shape of the dose curve; as a rule, active = well fitted curve in the direction sought with a large enough effect in the repeat runs; inconclusive = weak or mixed curves; inactive = no such curve, though single readings can be large; an effect the other way counts as inactive or inconclusive.

Experiments:
[1] = qHTS assay to test for compound auto fluorescence at 535 nm (green) in HEK293 cells (AID 720680); conditions: green autofluorescence 485/535 nm; series mostly up to 91.3 µM
[2] = qHTS assay to test for compound auto fluorescence at 460 nm (blue) in HEK293 cell free culture (AID 720681); conditions: cell-free medium, autofluorescence 405/460 nm (blue); series mostly up to 91.3 µM
In short: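 Compounds were added to cell-free DMEM with 10% FBS and fluorescence read directly. The blue channel used 405 nm excitation and 460 nm emission, with triamterene as the reference fluorophore.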

[3] = qHTS assay to test for compound auto fluorescence at 535 nm (green) in HEK293 cell free culture (AID 720682); conditions: cell-free medium, green autofluorescence 485/535 nm; series mostly up to 91.3 µM
In short: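 Steps: dispense DMEM/10% FBS into empty wells; pin in compound or DMSO; measure fluorescence at 485/535 nm. Values are fluorescein equivalents.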

[4] = qHTS assay to test for compound auto fluorescence at 590 nm (red) in HEK293 cell free culture (AID 720683); conditions: cell-free medium autofluorescence, Ex540/Em590 red; series mostly up to 91.3 µM
In short: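 Cell-free wells of DMEM with 10% FBS received compound, and intrinsic fluorescence was read at excitation/emission 540/590 nm. Values expressed as equivalence to Rose Bengal sodium.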

[5] = qHTS assay to test for compound auto fluorescence at 590 nm (red) in HepG2 cell free culture (AID 720684); conditions: cell-free medium autofluorescence, red 540/590 nm; series mostly up to 91.3 µM
In short: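 Auto fluorescence equivalency versus Rose Bengal sodium, red channel Ex/Em 540/590 nm; compounds in cell-free MEM/10% FBS; DMSO vehicle control.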

[6] = qHTS assay to test for compound auto fluorescence at 460 nm (blue) in HepG2 cell free culture (AID 720685); conditions: Cell-free culture medium, blue autofluorescence 405/460 nm; series mostly up to 91.3 µM
In short: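 Cell-free plates of MEM plus 10% FBS received 23 nL compound or DMSO vehicle; blue-channel (405/460 nm) intensity scored against triamterene as reference fluorophore.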

[7] = qHTS assay to test for compound auto fluorescence at 535 nm (green) in HepG2 cell free culture (AID 720686); conditions: Cell-free medium, green autofluorescence 485/535 nm; series mostly up to 91.3 µM
[8] = qHTS assay to test for compound auto fluorescence at 460 nm (blue) in HepG2 cells (AID 720687); conditions: autofluorescence 405/460 nm, 1 h; series mostly up to 91.3 µM
In short: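 HepG2 cells in MEM with 10% FBS, attached overnight at 37 C, were exposed to compound or DMSO for 1 hr at 37 C, 5% CO2. Blue fluorescence was read at 405/460 nm, with triamterene as reference fluorophore.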

[9] = biological target: Glucocorticoid receptor (Homo sapiens) (UniProt P04150); assay: qHTS assay to identify small molecule agonists of the glucocorticoid receptor (GR) signaling pathway (AID 720691; active = well fitted activation curve with a large enough effect in the signal ratio in the repeat runs, not every such curve was filed as active; the % refers to the signal ratio; also: potency is read from the fitted curve at half-maximal effect); conditions: GR-bla HeLa, beta-lactamase reporter ratio, 18 h; series mostly up to 62.4 µM
Sequence of Glucocorticoid receptor (Homo sapiens) (P04150 whole entry, looked up): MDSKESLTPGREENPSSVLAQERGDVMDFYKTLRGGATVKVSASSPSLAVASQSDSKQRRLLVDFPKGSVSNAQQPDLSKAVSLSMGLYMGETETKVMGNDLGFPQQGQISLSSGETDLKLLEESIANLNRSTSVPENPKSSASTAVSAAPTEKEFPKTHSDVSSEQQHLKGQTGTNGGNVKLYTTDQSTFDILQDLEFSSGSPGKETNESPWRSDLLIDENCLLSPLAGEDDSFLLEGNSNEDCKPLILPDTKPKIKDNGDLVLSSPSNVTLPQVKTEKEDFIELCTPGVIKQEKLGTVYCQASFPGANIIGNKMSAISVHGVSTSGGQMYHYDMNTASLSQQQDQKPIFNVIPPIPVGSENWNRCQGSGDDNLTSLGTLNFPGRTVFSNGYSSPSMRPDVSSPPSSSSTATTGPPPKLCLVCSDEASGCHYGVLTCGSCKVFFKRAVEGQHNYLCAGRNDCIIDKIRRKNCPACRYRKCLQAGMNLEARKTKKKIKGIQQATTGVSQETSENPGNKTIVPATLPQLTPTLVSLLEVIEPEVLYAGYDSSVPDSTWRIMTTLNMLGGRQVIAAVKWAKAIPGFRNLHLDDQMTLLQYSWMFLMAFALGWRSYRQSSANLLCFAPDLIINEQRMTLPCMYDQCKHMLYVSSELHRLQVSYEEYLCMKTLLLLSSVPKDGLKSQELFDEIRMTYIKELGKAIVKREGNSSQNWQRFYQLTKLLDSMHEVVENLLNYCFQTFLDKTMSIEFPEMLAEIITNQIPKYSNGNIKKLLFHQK
In short: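 HeLa GR-bla reporter line; cells pre-incubated 4 h, compound in DMSO 18 h at 37 C; LiveBLAzer B/G FRET substrate 2 h RT; fluorescence intensity read-out.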

[10] = biological target: Glucocorticoid receptor (Homo sapiens) (UniProt P04150); assay: qHTS assay to identify small molecule antagonists of the glucocorticoid receptor (GR) signaling pathway (AID 720692; active = well fitted inhibition curve with a large enough effect in the signal ratio in the repeat runs, not every such curve was filed as active; the % refers to the signal ratio; also: potency is read from the fitted curve at half-maximal effect); conditions: GR-bla HeLa, beta-lactamase FRET ratio, dexamethasone-stimulated, 18 h; series mostly up to 58.5 µM
In short: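 Read-out: beta-lactamase FRET substrate fluorescence, 2 h at room temperature, in HeLa cells stably carrying a GRE-driven bla reporter. Compounds were co-incubated with 5 nM dexamethasone agonist (final) for 18 h at 37 C.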

[11] = qHTS assay to identify small molecule antagonists of the glucocorticoid receptor (GR) signaling pathway - cell viability counter screen (AID 720693); conditions: GR-bla HeLa viability, CellTiter-Glo luminescence, 18 h, with 5 nM dexamethasone present; series mostly up to 58.5 µM; also: nearly all actives have a fitted effect of over 55% in size; also: potency is read from the fitted curve at half-maximal effect
[12] = qHTS assay for identifying genotoxic compounds that show differential cytotoxicity against isogenic chicken DT40 cell lines with known DNA damage response pathways - wild type cell line (AID 743012); conditions: DT40 wild type chicken cells viability, CellTiter-Glo, 40 h; series mostly up to 68.4 µM; also: nearly all actives have a fitted effect of over 60% in size; also: potency is read from the fitted curve at half-maximal effect
In short: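 CellTiter-Glo luminescence readout of viability in wild type DT40 cells after 40 h compound exposure at 37 C/5% CO2; 300 cells/well; reagent incubated 30 min at room temperature before reading.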

[13] = qHTS assay for identifying genotoxic compounds that show differential cytotoxicity against isogenic chicken DT40 cell lines with known DNA damage response pathways - Rev3 mutant cell line (AID 743014); conditions: chicken DT40 Rev3-/- viability, CellTiter-Glo, 40 h; series mostly up to 68.4 µM; also: nearly all actives have a fitted effect of over 55% in size; also: potency is read from the fitted curve at half-maximal effect
[14] = qHTS assay for identifying genotoxic compounds that show differential cytotoxicity against isogenic chicken DT40 cell lines with known DNA damage response pathways - Rad54/Ku70 mutant cell line (AID 743015); conditions: DT40 Rad54/Ku70 mutant viability, CellTiter-Glo, 40 h; series mostly up to 66.8 µM; also: nearly all actives have a fitted effect of over 60% in size; also: potency is read from the fitted curve at half-maximal effect
[15] = qHTS assay to identify small molecule antagonists of the androgen receptor (AR) signaling pathway - cell viability counter screen (AID 743033; also: nearly all actives have a fitted effect of over 45% in size; also: potency is read from the fitted curve at half-maximal effect); conditions: AR-bla HEK293 viability, CellTiter-Glo luminescence, 16 h; series mostly up to 58.5 µM
[16] = qHTS assay to identify small molecule antagonists of the androgen receptor (AR) signaling pathway using the MDA cell line - cell viability counter screen (AID 743041; also: nearly all actives have a fitted effect of over 45% in size); conditions: MDA-kb2 viability, CellTiter-Fluor, 16 h, cells co-treated with R1881 androgen agonist; series mostly up to 70.3 µM
In short: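 Compound exposure lasted 16 h at 37C in MDA-kb2 AR-luc cells stimulated with R1881. Protease-based CellTiter-Fluor reagent was applied for the final 30 min and fluorescence measured.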

[17] = biological target: Androgen receptor (Homo sapiens) (UniProt P10275); assay: qHTS assay to identify small molecule antagonists of the androgen receptor (AR) signaling pathway (AID 743035; active = well fitted inhibition curve with a large enough effect in the signal ratio in the repeat runs, not every such curve was filed as active; the % refers to the signal ratio); conditions: HEK293 AR-UAS-bla, R1881-stimulated, beta-lactamase FRET, 16 h; series mostly up to 58.5 µM
Sequence of Androgen receptor (Homo sapiens) (P10275 whole entry, looked up): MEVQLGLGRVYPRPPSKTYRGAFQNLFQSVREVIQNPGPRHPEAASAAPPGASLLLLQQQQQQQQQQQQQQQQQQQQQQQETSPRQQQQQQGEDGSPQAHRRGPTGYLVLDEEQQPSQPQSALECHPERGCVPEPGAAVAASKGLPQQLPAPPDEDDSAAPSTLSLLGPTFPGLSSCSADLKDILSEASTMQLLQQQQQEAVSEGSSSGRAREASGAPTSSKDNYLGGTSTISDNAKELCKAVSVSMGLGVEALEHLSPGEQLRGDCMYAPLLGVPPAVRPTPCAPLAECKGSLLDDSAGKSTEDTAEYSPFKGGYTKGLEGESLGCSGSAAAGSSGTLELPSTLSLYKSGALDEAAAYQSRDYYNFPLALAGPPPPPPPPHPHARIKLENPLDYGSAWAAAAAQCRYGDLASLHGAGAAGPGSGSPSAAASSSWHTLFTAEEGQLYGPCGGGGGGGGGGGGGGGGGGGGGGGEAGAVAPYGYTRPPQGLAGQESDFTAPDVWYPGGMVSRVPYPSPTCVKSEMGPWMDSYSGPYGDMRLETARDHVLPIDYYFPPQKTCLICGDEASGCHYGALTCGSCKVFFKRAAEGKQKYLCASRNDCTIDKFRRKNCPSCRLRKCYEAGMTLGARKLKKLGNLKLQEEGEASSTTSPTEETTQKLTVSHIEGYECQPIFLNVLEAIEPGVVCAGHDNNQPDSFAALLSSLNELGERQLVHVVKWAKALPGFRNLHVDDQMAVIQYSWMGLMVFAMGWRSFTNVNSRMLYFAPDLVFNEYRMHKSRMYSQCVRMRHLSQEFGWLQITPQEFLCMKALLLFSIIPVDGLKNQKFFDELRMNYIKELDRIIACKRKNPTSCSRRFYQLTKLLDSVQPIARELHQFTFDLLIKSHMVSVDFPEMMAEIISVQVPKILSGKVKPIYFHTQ
In short: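 AR-bla HEK293 reporter cells; 4 h settle at 37C/5% CO2; compound + R1881 agonist, 16 h at 37C; LiveBLAzer B/G FRET substrate 2 h RT; fluorescence intensity read. qHTS format.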

[18] = biological target: Androgen receptor (Homo sapiens) (UniProt P10275); assay: qHTS assay to identify small molecule agonists of the androgen receptor (AR) signaling pathway (AID 743036; active = well fitted activation curve with a large enough effect in the signal ratio in the repeat runs, with a control signal flat, not every such curve was filed as active; the % refers to the signal ratio); conditions: HEK293 AR-UAS-bla GripTite, beta-lactamase FRET ratio, 16 h; series mostly up to 62.4 µM
In short: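 Reporter line: GeneBLAzer AR-UAS-bla-GripTite (HEK293). Steps: plate cells, 4 h rest, add compounds, 16 h at 37C, add LiveBLAzer B/G substrate, 2 h at RT, read fluorescence.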

[19] = biological target: Androgen receptor (Homo sapiens) (UniProt P10275); assay: qHTS assay to identify small molecule agonists of the androgen receptor (AR) signaling pathway using the MDA cell line (AID 743040; also: nearly all actives have a fitted effect of over 20% in size); conditions: MDA-kb2 AR-luc cells, MMTV luciferase, 16 h, stronger effect = higher value; series mostly up to 70.3 µM
In short: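 Testing was done with the MDA-kb2 AR-luc line, a human breast carcinoma stably transfected with MMTV-luciferase containing AR and GR response elements. Cells were exposed 16 h at 37C before ONE-Glo luminescence detection.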

[20] = biological target: Androgen receptor (Homo sapiens) (UniProt P10275); assay: qHTS assay to identify small molecule antagonists of the androgen receptor (AR) signaling pathway using the MDA cell line (AID 743042; also: nearly all actives have a fitted effect of over 55% in size); conditions: MDA-kb2 AR-luc, MMTV luciferase, R1881 antagonist, 16 h; series mostly up to 70.3 µM
In short: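 MDA-kb2 breast carcinoma cells carrying MMTV-luciferase (AR/GR responsive) were co-treated with compounds and the agonist R1881 for 16 h at 37C. Inhibition read as ONE-Glo luminescence; CellTiter-Fluor fluorescence measured in parallel for cytotoxicity.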

Measured: Potency

NC(N)=Nc1nc(CSCC/C(N)=N/S(N)(=O)=O)cs1
not listed: [17] | [18] | [19] | [20]
inactive: all other assays above

O=C(O)CP(=O)(O)O
not listed: [17] | [18] | [19] | [20]
inactive: all other assays above

Cc1ccnc2c1NC(=O)c1cccnc1N2C1CC1
not listed: [17] | [18] | [19] | [20]
inactive: all other assays above

CC(C)CCOCc1ccccc1
inactive: all assays above

NNCCc1ccccc1
not listed: [17] | [18] | [19] | [20]
inactive: all other assays above

CCCCCCCCCCCC[N+](C)(C)C
active: [10] 21.8 µM and 21.9 µM | [11] 24.5 µM and 17.4 µM and 38.9 µM | [12] 861 nM and 243 nM and 217 nM | [13] 432 nM and 137 nM and 217 nM | [15] 48.9 µM and 49 µM and 38.9 µM
not listed: [14] | [16] | [17] | [18] | [19] | [20]
inactive: all other assays above

CC(=O)Nc1ccc(C(=O)CCl)cc1
active: [13] 1.93 µM | [14] 1.72 µM
inactive and 1.72 µM (active): [12]
not listed: [16] | [17]
inactive: all other assays above

CCn1cc(C(=O)O)c(=O)c2cc(F)c(N3CCNC(C)C3)c(F)c21 (stereo unspecified)
active: [12] 26.6 µM
not listed: [14] | [17] | [18] | [19] | [20]
inactive: all other assays above

OCCN1CCNCC1
active: [13] 31.2 µM
not listed: [12] | [14] | [17] | [18] | [19] | [20]
inactive: all other assays above

CCc1ccc(C(c2ccc(CC)cc2)C(Cl)Cl)cc1
not listed: [10] | [14] | [17]
inactive: all other assays above

COC(=O)[C@H]1[C@H]2C[C@@H]3c4[nH]c5cc(OC)ccc5c4CCN3C[C@H]2C[C@@H](OC(=O)c2cc(OC)c(OC)c(OC)c2)[C@@H]1OC
inactive and 21.8 µM (active): [15]
active: [12] 13.3 µM and 17.7 µM | [13] 18.8 µM and 25 µM | [14] 18.8 µM and 24.3 µM and 22.3 µM
not listed: [10] | [17] | [18] | [19] | [20]
inactive: all other assays above

CC(=O)O[C@]1(C(C)=O)CC[C@H]2[C@@H]3C[C@H](C)C4=CC(=O)CC[C@]4(C)[C@H]3CC[C@@]21C
active: [9] 37.9 nM and 21.9 nM | [12] 5.31 µM | [13] 3.76 µM and 4.85 µM | [14] 8.41 µM and 21.7 µM
not listed: [10] | [15] | [17] | [18] | [19] | [20]
inactive: all other assays above
